This is an account of results in PubChem BioAssay (Tox21).

The structures appear in SMILES notation. Inconclusive results are not listed. Where a call stands in place of a potency, no number is given. A number with no mark means an inactive call. The source made the active and inactive calls. Calls follow the shape of the full dose curve.

This test in a line: p53 small molecule agonists, cell-based qHTS assay with rat liver microsomes (AID 1963578). Particulars: HCT-116 p53RE-bla, beta-lactamase ratio, 16 h; series mostly up to 66 µM. An excerpt: U.S. Tox21 Program National Center for Advancing Translational Sciences [NCATS] Division of Preclinical Innovation [DPI] U.S. Environmental Protection Agency [EPA] National Institutes of Environmental Health Sciences [NIEHS] National Toxicology Program [NTP] U.S. Food and Drug Administration [FDA] Tox21 Assay Overview: p53, a tumor suppressor protein, is activated following cellular insult, including DNA damage and other cellular stresses. The activation of p53 regulates cell fate by inducing DNA repair, cell cycle arrest, apoptosis, or cellular senescence. The activation of p53, therefore, is a good indicator of DNA damage and other cellular stresses. […] The activation of the reporter gene under culture conditions can be detected by fluorescence intensity. This cell line was used to screen the Tox21 10K compound library in the condition of presence of rat liver microsomes and to identify agonists that activate the p53 signaling pathway after in vitro metabolic activation (Ooka et al., Archive of Toxicology 96:1975-1987, 2022).
Tox21 Assay Protocol Summary: The p53RE-bla cells were dispensed at 4,000cells/3ul/well in 1536-well black-clear bottom plates. After the assay plates were incubated at 37 C, 5% CO2 incubator for 5 hours, 23 nL of compounds dissolved in DMSO, positive controls or DMSO only was transferred to the assay plate. Following compound addition, 3 uL of rat liver microsomes (Molecular Toxicology, Boone, NC) at final concentration of 0.5 mg/mL and 1uL of Beta-Nicotinamide adenine dinucleotide 2-phosphate (NADPH) at final concentration of 0.5 mg/mL were transferred to the assay plate. The plates were incubated at 37 C for 16 hours. 1 uL of LiveBLAzer detection mixture was added to each well and the plates were incubated at room temperature in the dark for 2 h.
(In general: qHTS replaces the single test concentration by a dilution series.)
For the compound `OC(CCN1CCCC1)(c1ccccc1)C1CCCCC1` (stereo not given), the Potency result is “inactive”.

Take `CC(CC(=O)O)CC(C)(C)C` (stereo not given): the Potency result was “inactive”.

Consider `Cc1cc(CC(=O)O)c(C)n1-c1ccc(Cl)cc1`, for which the Potency entry was “inactive”.

On to `N#Cc1ccc(C(=O)O)cc1`, for which the Potency entry was “inactive”.

`Cc1ccc(O)cn1`: the Potency result was “inactive”.

For the compound `CCOC(=O)N1CCC(n2c(=O)[nH]c3cc(Cl)ccc32)CC1`, the Potency result was “inactive”.

Regarding `CCC(CO)(CO)[N+](=O)[O-]`, the Potency entry was “inactive”.

As to `O=[N+]([O-])c1ccc(/C=N\O)o1`, the Potency entry was “inactive”.

As for `Cc1cccc2nccnc12`, the Potency entry was “inactive”.

As for `C1CCN(CN2CCCCC2)CC1`, the Potency result is “inactive”.

For `CC(=O)Nc1ccc(OCC(O)CNC(C)C)cc1` (stereo not given), the Potency result is “inactive”.

As for `C=CC(=O)OCC[N+](C)(C)C`, the Potency result was “inactive”.

Regarding `NC(=O)C(c1ccccc1)(c1ccccc1)[C@@H]1CCN(CCc2ccc3c(c2)CCO3)C1`, the Potency result is “inactive”.

For `Clc1ccc(C(Cn2ccnc2)OCc2c(Cl)cccc2Cl)c(Cl)c1` (stereo not given), the Potency result was “inactive”.

In the case of `O[C@@H](CNC[C@H](O)[C@H]1CCc2cc(F)ccc2O1)[C@@H]1CCc2cc(F)ccc2O1`, the Potency result was “inactive”.

In the case of `COC[C@H](c1ccc(C(F)(F)F)cc1)N1CCN(C2(C)CCN(C(=O)c3c(C)ncnc3C)CC2)C[C@H]1C`, the Potency entry was “inactive”.

As for `COC(=O)c1ccc(NC(C)=O)cc1OC`, the Potency result was “inactive”.

On to `C=C1CC[C@H](O)C/C1=C\C=C1/CCC[C@]2(C)[C@@H]([C@H](C)CCCC(C)C)CC[C@@H]12`, for which the Potency result was “inactive”.

For `C=CC(=O)O`, the Potency result was “inactive”.

As for `Cn1c(=O)cc(Oc2ccc(F)cc2F)c2cnc(NCC(C)(C)O)nc21`, the Potency result is “inactive”.

Turning to `OCC(O)[C@@H](O)[C@H](O)[C@H](O)CO[C@H]1O[C@H](CO)[C@@H](O)[C@H](O)[C@H]1O` (stereo not given in full), the Potency result was “inactive”.

Take `CC(=O)N(CC(O)CN(C(C)=O)c1c(I)c(C(=O)NCC(O)CO)c(I)c(C(=O)NCC(O)CO)c1I)c1c(I)c(C(=O)NCC(O)CO)c(I)c(C(=O)NCC(O)CO)c1I` (stereo not given): the Potency entry is “inactive”.

As to `C#CCN[C@@H]1CCc2ccccc21`, the Potency entry was “inactive”.

As for `O=C(O)CCCCCCC(=O)O`, the Potency entry is “inactive”.

With `NS(=O)(=O)c1ccc(Cl)c(S(N)(=O)=O)c1`, the Potency entry was “inactive”.

As to `CNc1c2c(nn1C)CCCC2`, the Potency entry was “inactive”.

In the case of `CC1=C2[C@H](/C=C(\C)C(=O)O)CC[C@@H](C)[C@H]2CC1`, the Potency result is “inactive”.

On to `[Cu+]`, for which the Potency entry was “inactive”.

Consider `CC/C=C\CCOC(C)=O`, for which the Potency result was “inactive”.

With `COc1ccc(NS(=O)(=O)c2ccc(N)cc2)nn1`, the Potency result is “inactive”.

Regarding `CCCCCCCCCCCCCC[n+]1ccccc1`, the Potency entry is “inactive”.

As for `C=CCSSCCC`, the Potency result was “inactive”.

Consider `Cc1cc(S(=O)(=O)O)ccc1N=Nc1c(O)ccc2ccccc12`, for which the Potency result was “inactive”.

Turning to `COc1c(N2C[C@@H]3CCCN[C@@H]3C2)c(F)cc2c(=O)c(C(=O)O)cn(C3CC3)c12`, the Potency entry is “inactive”.

As for `O=C(CCN1CCN2CCCC2C1)N1c2ccccc2Sc2ccc(Cl)cc21` (stereo not given), the activation was 1.06% [at 13.6 µM].

For `CCCCCc1ccc(N)cc1`, the Potency result is “inactive”.

With `CCCCNc1c(C(=O)OCC)c(C)nc2c1cnn2CC`, the Potency entry was “inactive”.

`C/C=C/C=C/CCCCCCCO`: the Potency result is “inactive”.

On to `NC(=O)N(O)[C@@H]1C=C[C@H](Oc2cccc(Oc3ccc(F)cc3)c2)C1`, for which the Potency result is “inactive”.

With `FC(F)OC(Cl)C(F)(F)F` (stereo not given), the Potency entry was “inactive”.
